# Screening data deposited in PubChem BioAssay by National Center for Advancing Translational Sciences (NCATS).
# The list is not random: actives were taken first. Their share in the collection is about 2.6%.
# ATXN2 expr inh = reduces ATXN2 reporter expression in HEK-293 cells | HEK-293 ATXN2-luciferase reporter, luminescence, 24 h | Potency, µM (highest dose often 57 µM), without a hit: at the top dose activity change, negative = inhibition, hits mostly inhibitors | hit rate 0.72% among 360,000; note: potency is the fitted concentration of half-maximal effect; % is set by controls: 0 for no effect and ±100 for the full control effect; nearly all actives have a fitted effect of over 55% in size
#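 ATXN2-luciferase reporter cells (luciferase flanked by upstream and downstream ATXN2 gene portions) were treated 24 h at 37 °C with compounds at up to 57 uM. SteadyGlo luminescence gave expression; GF-AFC fluorescence gave viability.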
# TGFb inhibitor = inhibitors of TGF-b signaling; hit rate 1.2% among 410,000; HepG2 CAGA-GFP TGF-b/SMAD3 reporter, GFP fluorescence, 18 h; TGF-beta stimulated, 500 pg/mL final; Potency, µM (series often up to 46.1 µM), for inactives: at the highest dose activity, negative = inhibition, hits mostly inhibitors; note: potency is the fitted concentration of half-maximal effect; % is set by controls: 0 for no effect and ±100 for the full control effect; nearly all actives have a fitted effect of over 65% in size
#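 Smad-responsive CAGA-GFP expression was quantified in HEPG2 cells exposed to compounds and 500 pg/mL final TGF-beta for 18 h at 37 degrees C; unstimulated wells defined full inhibition.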
# Giardia killer = kills Giardia lamblia; Giardia lamblia trophozoite viability; AID 540267; hit rate 0.15% among 340,000; activity change, % at 7.66 µM, hits read low; in the data active = activity change below about -80%; inconclusive = between about -30% and that limit;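 note: parasites exposed to compound for two days anaerobically before the ATP read; % is set by controls: 0 for no effect and ±100 for the full control effect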
#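 Giardia trophozoites, 100 cells per well, were exposed to compounds for 48 hrs at 37 deg C under anaerobic conditions; viability was then read as ATP content by bioluminescence after 15-30 min at room temperature.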
# HepG2 viability = HepG2 cytotoxicity, counter-screen for TGF-b inhibitors | AID 588856 | HepG2 CAGA-GFP viability, ATP luminescence, 18 h | hit rate 0.76% among 410,000 | Potency, µM (series often up to 46.1 µM), for the others: top-dose activity change, negative = cytotoxicity, actives largely listed as cytotoxic; note: potency is the fitted concentration of half-maximal effect
#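 HepG2 CAGA-GFP cells (1000/well, DMEM with 1% FBS) received compound, then TGF-beta at 500 pg/mL final, and were incubated 18 hours at 37 degrees C. Viability was read by CellTiter-Glo luminescence. Media-only wells were set as complete cell-killing and DMSO as no toxicity.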
# S2 tox = reduces viability in counter-screen for ATXN expression inhibitors; S2 cells (HEK-293 line with an ATXN2-luciferase reporter) viability, CellTiter-Fluor protease fluorescence, 24 h; Potency, µM (doses to about 56.7 µM), usual class: cytotoxic; hit rate 0.49% among 400,000; AID 651635; note: potency is the fitted concentration of half-maximal effect; nearly all actives have a fitted effect of over 40% in size
# uPA generation = blocks generation of uPA at the cell surface | cell surface uPA generation assay, qHTS | Potency, µM (series often up to 38.3 µM), without a hit: at the highest dose activity change, negative = inhibition, usual class: inhibitors | hit rate 0.31% among 330,000 | AID 540303; active = well fitted inhibition curve with a large enough effect; inconclusive = small, poorly fitted or top-dose-only effect; inactive = no such curve, though single readings can be large or run the other way; tested in mouse RAW 264.7 cells; note: potency is the fitted concentration of half-maximal effect; % is set by controls: 0 for no effect and ±100 for the full control effect; nearly all actives have a fitted effect of over 55% in size
# The depositor's hits bear a star; i = inactive; ? = inconclusive; nt = not tested or not shown; ! = a repeat was not active. Unless noted, calls come from the whole dose curve; as a rule, active = well fitted curve in the direction sought with a large enough effect; inconclusive = small, poorly fitted or top-dose-only effect, or another doubt; inactive = no such curve, though single readings can be large; an effect the other way counts as inactive or inconclusive.
SMILES,ATXN2 expr inh,TGFb inhibitor,Giardia killer,HepG2 viability,S2 tox,uPA generation
COc1cc(/C=C2\CC/C(=C\c3cc(OC)c(O)c(OC)c3)C2=O)cc(OC)c1O,?,?,-6.4,-46.5%,nt,-8.6%
CC(O)(COc1ccccc1)c1ccc2c(c1)CN(Cc1cccc3ncccc13)CCO2 (stereo not drawn),nt,nt,nt,nt,i,nt
Cc1cc2c(cc1CC(=O)c1sccc1S(=O)(=O)Nc1onc(C)c1Cl)OCO2,-3.6%,nt,nt,nt,i,nt
CCc1c(C)nc2cc(-c3ccccc3)[nH]n2c1=O,-13.7%,-0.9%,2.5,-8.3%,i,-10.7%
O=C(Nc1ccc(-c2nc3ccccc3[nH]2)cc1)c1ccc2c(c1)OCO2,-28.3%,7.94µM*,-5.3,8.91µM*,?,-3.2%
CC[N+](C)(C)c1ccc(/C=C/c2ccnc3ccccc23)cc1,nt,11.2µM*,nt,-74.5%,nt,nt
COc1cc(OC)cc(C(=O)NCc2ccc3c(c2)CCN3C(=O)c2ccccc2)c1,nt,10µM*,nt,-16.0%,nt,nt
O=C(C[n+]1cccc2cc(Cl)ccc21)c1ccc2c(c1)CCCC2,nt,4.3%,nt,-21.3%,nt,nt
CC12CCC(C(=O)Nc3cccc(NC(=O)C45CCC(C)(C(=O)O4)C5(C)C)n3)(OC1=O)C2(C)C,-0.3%,-0.6%,43.6,-11.7%,i,-1.5%
COC(=O)[C@@H]1CCCN1C(=O)c1c(OC)cc(=O)n2c1CCN(Cc1ccc(C)o1)CC2,nt,nt,nt,nt,i,nt
CCN1CCCC1CN(Cc1cc2ccc(C)cc2[nH]c1=O)C(=S)Nc1ccc(OC)cc1 (stereo not drawn),-5.2%,?,-20.2,12.6µM*,?,-8.6%
CC(=O)NCCCNC(=S)NCCCN(Cc1ccc(Cl)cc1)c1ccc(Br)cn1,?,15.8µM*,-3.3,12.6µM*!,?,nt
COCCN(C(=O)COC(=O)C1CCC(C(C)(C)C)CC1)c1c(N)n(Cc2ccccc2)c(=O)[nH]c1=O (stereo not drawn),?,-6.0%,15.5,-3.4%,?,10µM*
COc1cc(=O)n2c(c1C(=O)N(C)Cc1ccsc1)CCN(Cc1c(C)nc3sccn13)CC2,nt,nt,nt,nt,i,nt
CNc1ccc(C=O)cc1Br,nt,6.4%,nt,4.6%,nt,nt
CCN1CCN(Cc2ccc(NC(=O)c3ccc(C)c(NC(=O)c4cncc(-c5cccs5)c4)c3)cc2C(F)(F)F)CC1,14.1µM*,?,11.0,10µM*,nt,1µM*
O=C(COc1ccccc1)NCc1ccccc1,13.0%,0.0%,2.0,11.0%,i,-6.2%
Cc1ccc2nc(N(CCCN(C)C)C(=O)c3ccc(S(=O)(=O)N4CCCCCC4)cc3)sc2c1,?,?,-10.6,15.8µM*,i,-3.7%
O=C(Cc1ccc([N+](=O)[O-])cc1)NCC1CCCO1 (stereo not drawn),-13.4%,9.2%,2.3,3.8%,i,-7.0%
CCCN1CCN(CCCNC(=O)c2cc3c(s2)-c2ccccc2OC3)CC1,?,?,3.9,-54.0%,i,-20.7%
O=C(Nc1ccc(F)c(Cl)c1)C1CCCC1,-27.4%,0.0%,16.8,10µM*,i,-3.7%
CC[N+](CC)(CC)c1ccc(/C=C/c2ccnc3ccccc23)cc1,nt,2.51µM*,nt,-75.8%,nt,nt
O=c1[nH]/c(=C/c2ccc3c(c2)OCO3)c(=O)[nH]/c1=C/c1ccc2c(c1)OCO2,nt,5.1%,nt,-35.8%,nt,nt
O=C(N/N=C/C=C\c1ccccc1[N+](=O)[O-])c1cc(-c2ccc3ccccc3c2)n[nH]1,-30.9%,12.6µM*,-18.3,8.91µM*,?,1.0%
O=c1cc(-c2cccc(F)c2)[nH]c2ccccc12,4.7%,?,-1.5,7.4%,?,?
SMILES,ATXN2 expr inh,TGFb inhibitor,Giardia killer,HepG2 viability,S2 tox,uPA generation
O=Nc1ccc(NO)c2ccccc12,nt,12.6µM*,nt,-155.1%,i,nt
Cc1ccc(NC(=O)/C=C/c2ccc(S(=O)(=O)N3CCOCC3)cc2)cc1S(=O)(=O)N(C)C,28.2µM*,-0.6%,-1.5,-1.6%,?,-0.7%
Nc1ncnc2ccccc12,-8.6%,nt,nt,nt,nt,nt
CCCN(CCC)CCNC(=O)c1cc(-c2ccc(Br)s2)nc2ccccc12,0.0%,0.3%,nt,-21.2%,31.6µM*,nt
Cc1cccc(CNCCn2cc(C(=O)Nc3ccccc3)nn2)c1,nt,nt,nt,nt,i,nt
CCCCC(=O)NC(c1cccs1)c1cc(Cl)c2cccnc2c1O (stereo not drawn),nt,0.3%,9.9,3.3%,i,?
COc1ccc(-c2cc(C(=O)O)c3ccccc3n2)c(OC)c1,-2.5%,7.9%,-7.6,2.8%,i,-6.0%
CC(CCc1ccccc1)NC(=O)CSc1n[nH]c(-c2ccc(F)cc2)n1 (stereo not drawn),nt,11.2µM*,nt,-19.9%,nt,nt
OC(c1ccccc1)(c1ccccc1)C1CCN(CCCOc2ccc3c(c2)CCCC3)CC1,17.8µM*,nt,nt,nt,25.1µM*,nt
Cc1ccccc1C(C(=O)NC1CCCCC1)N(C(=O)Cn1ccnc1C)c1cccc(F)c1 (stereo not drawn),18.6%,nt,nt,nt,nt,nt
CCOc1cccc(-c2c(C(=O)N/N=C/c3sccc3C)nnn2-c2nonc2N)c1,nt,10µM*,0.1,4.47µM*,i,11.3%
COc1ccc(CC(N)c2csc(NC(=O)c3cc(C(C)(C)C)nn3Cc3ccccc3)n2)cc1 (stereo not drawn),?,?,nt,11.2µM*,i,nt
Cc1cccc2c1-c1sc(C(=O)NCCCN3CCCC(C)C3)cc1CO2 (stereo not drawn),35.5µM*,?,22.2,-100.5%,?,?
CCCc1nc2c(C)cc(Br)cn2c1Cc1ccccc1C(F)(F)F,?,?,nt,10µM*,?,nt
O=C1C(=O)c2ccc(-c3ccccc3)cc2-c2ccccc21,?,?,-0.8,2.51µM*,5.62µM*,-9.1%
CCC1CN(Cc2cn[nH]c2-c2ccc(OC)cc2)Cc2cc(OC)ccc2O1 (stereo not drawn),nt,nt,nt,nt,i,nt
Cc1ccc(-c2ccc(CN3C(CC(C)C)C(=O)N(Cc4cn(CCC5OCCO5)nn4)CCS3(=O)=O)cc2)cc1 (stereo not drawn),25.1µM*,22.4µM*,nt,11.2µM*,35.5µM*,nt
COc1ccc(-n2c(C)cc(/C=N/Nc3nnc(C)n3N)c2C)cc1,-13.0%,3.55µM*,4.2,5.01µM*,?,-10.4%
CNc1nc(SCc2ccc(C)cc2)nc2c1CCCC2,-12.1%,15.8µM*,-1.1,-4.2%,i,-6.5%
CN(Cc1cnc2nc(N)nc(N)c2n1)c1ccc(C(=O)N[C@@H](CCC(=O)O)C(=O)O)cc1,31.6µM*!,5.8%,3.8,-68.6%,?,-80.1%
CC1(C(=O)Nc2ccc(Cl)c(C(F)(F)F)c2)Cc2c(-c3ccc(C(N)=O)cc3)ccnc2O1 (stereo not drawn),-25.8%,11.2µM*,nt,15.8µM*,?,nt
